Laboratory results taken from PubChem BioAssay (EPA / NIEHS).
Values joined by “and” are separate entries in the source; they are usually repeats but may differ in a detail not shown here. Equal entries are not always repeated. Some structures have more than one record in an assay (separate samples or runs), and their calls can disagree. Active and inactive are the calls of the source. Rule for the calls: active = hit-call score of the fitted dose curve at least 0.9, where 1 is the maximum; inactive = score below 0.9.

How the values were obtained:
[1] = APR_HepG2_MitoMembPot_72hr: Apredica 72-hour HepG2 Assay for Mitochondrial Membrane Potential (AID 2282917); details: imaging, actives raise or lower the signal
Summary of the method: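 HepG2 cells dosed 72 hr with compound at 0.39–200 uM in duplicate, 0.5% v/v DMSO final. Mitochondria stained with 250 nM MitoTracker Red CMXRos for 30 min before formaldehyde fixation, imaged by high-content fluorescence; bidirectional fit versus DMSO.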

[2] = APR_HepG2_MitoticArrest_72hr: Apredica 72-hour HepG2 Assay for Mitotic Arrest (AID 2282918); details: high-content imaging, actives raise or lower the signal
Summary of the method: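 Read-out is phospho-histone H3 immunofluorescence with Hoechst nuclear segmentation, imaged at 20x. Human HepG2 liver cells received ten concentrations (0.39–200 uM, final DMSO 0.5% v/v) for 72 hr before fixation. Gain or loss of signal was fitted relative to DMSO.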

[3] = APR_HepG2_MicrotubuleCSK_72hr: Apredica 72-hour HepG2 Assay for Microtubule CSK Stabilty (AID 2282919); details: HepG2 microtubule cytoskeleton, high-content imaging, actives raise or lower the signal
Summary of the method: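 HepG2 cells were exposed 72 hr to compound at 0.39–200 uM in duplicate (0.5% DMSO final), then fixed and permeabilized. Alpha-tubulin immunofluorescence was imaged by high-content microscopy, with bidirectional fitting against DMSO and taxol as positive control.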

[4] = APR_HepG2_StressKinase_72hr: Apredica 72-hour HepG2 Assay for Stress Kinase (AID 2282921); details: HepG2 stress kinase (phospho-c-Jun) imaging, actives raise or lower the signal
Summary of the method: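 Dose 0.39–200 uM (10 pts, duplicate), 0.5% DMSO; 72 h; fix 3.7% formaldehyde 30 min RT; Triton permeabilize; anti-phospho-c-Jun/Cy3 + Hoechst 60 min RT; image 20x; fit gain/loss vs DMSO.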

[5] = APR_HepG2_StressKinase_24hr: Apredica 24-hour HepG2 Assay for Stress Kinase (AID 2282922); details: HepG2 stress kinase (phospho-c-Jun) imaging, actives raise or lower the signal
Summary of the method: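 HepG2 cells exposed 24 h to 0.39–200 uM compound in duplicate (0.5% v/v DMSO final). Cells fixed in 3.7% formaldehyde, permeabilized and immunostained for phospho-c-Jun; read by high-content fluorescence imaging, fitted bidirectionally against DMSO.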

[6] = APR_HepG2_p53Act_72hr: Apredica 72-hour HepG2 Assay for p53 Activation (AID 2282923); details: high-content imaging, actives raise or lower the signal;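 note: average cellular p53 protein immunofluorescence intensity in HepG2 cells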
Summary of the method: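 10-pt conc. 0.39–200 uM, duplicate, 0.5% DMSO; 72 hr exposure; 3.7% formaldehyde fix, 0.5% Triton perm; sheep anti-p53/Cy5 + Hoechst; ArrayScan 20x, 6 images/well; gain/loss fit vs DMSO.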

[7] = APR_HepG2_NuclearSize_72hr: Apredica 72-hour HepG2 Assay for Nuclear Size (AID 2282925); details: high-content imaging, actives raise or lower the signal
Summary of the method: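 HepG2 cells dosed 72 h at 0.39–200 uM (10 concentrations, duplicate) in 0.5% v/v DMSO final. Fixed, Hoechst 33342-stained nuclei imaged; nuclear diameter measured by automated image analysis. Bidirectional fit versus DMSO.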

[8] = ATG_CRE_CIS: Attagene CIS-FACTORIAL HepG2 Assay for human cAMP Responsive Element (CRE) binding protein 3 (AID 2282926); details: HepG2 CRE cis-reporter, Attagene multiplexed mRNA; actives raise or lower the signal
Summary of the method: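 Human liver HepG2, transient MRTU transfection, 24 h compound exposure. Total RNA → oligo(dT) RT → PCR → 6-FAM primer extension → HpaI cut → CE. Activity called both directions vs DMSO.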

[9] = target: CCAAT/enhancer-binding protein beta (Homo sapiens) (UniProt P17676); assay: ATG_C_EBP_CIS: Attagene CIS-FACTORIAL HepG2 Assay for human CCAAT/Enhancer Binding Protein (C/EBP) beta (AID 2282927); details: HepG2 Attagene cis-factorial transcription factor reporter; actives raise or lower the signal
CCAAT/enhancer-binding protein beta (Homo sapiens), sequence (P17676 whole entry, looked up): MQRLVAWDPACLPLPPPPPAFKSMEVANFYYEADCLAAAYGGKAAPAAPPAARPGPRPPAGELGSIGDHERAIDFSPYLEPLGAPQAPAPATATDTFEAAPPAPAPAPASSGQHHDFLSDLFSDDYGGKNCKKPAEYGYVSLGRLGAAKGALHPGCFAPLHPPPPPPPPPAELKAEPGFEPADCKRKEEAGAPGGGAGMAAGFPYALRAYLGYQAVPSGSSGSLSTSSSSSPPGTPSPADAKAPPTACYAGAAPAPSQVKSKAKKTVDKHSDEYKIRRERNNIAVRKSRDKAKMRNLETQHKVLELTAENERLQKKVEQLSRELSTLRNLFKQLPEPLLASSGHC
Summary of the method: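 HepG2 transiently transfected with multiplexed reporter units under cis-regulatory promoters reporting endogenous C/EBPb activity. After 24 h exposure, reporter mRNA assayed by RT-PCR, fluorescent labelling, HpaI digestion and capillary electrophoresis; bidirectional fitting versus DMSO.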

[10] = ATG_CMV_CIS: Attagene CIS-FACTORIAL HepG2 Assay for human CMV (Internal Marker) (AID 2282928); details: HepG2 CMV promoter reporter, transcription factor profiling; actives raise or lower the signal;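 note: endpoint acts as a background internal control marker rather than a target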
Summary of the method: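 HepG2 cells transiently transfected with multiple cis-regulated reporter units; 24 h compound exposure. Reporter mRNA quantified by RT-PCR, 6-FAM primer-extension labeling, HpaI digestion and capillary electrophoresis; bidirectional fitting against DMSO baseline.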

[11] = ATG_DR4_LXR_CIS: Attagene CIS-FACTORIAL HepG2 Assay for human Liver X Receptor (LXR), DR4 submotif (AID 2282929); details: HepG2 Attagene DR4 cis-reporter, mRNA transcription; actives raise or lower the signal
Summary of the method: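 HepG2 cells transiently transfected with cis-promoter-driven multiplexed reporter units (DR4 element) were dosed for 24 h. Reporter mRNA was quantified by RT-PCR, fluorescent primer extension, HpaI digestion and capillary electrophoresis; bidirectional fitting versus DMSO baseline.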

[12] = ATG_AP_1_CIS: Attagene CIS-FACTORIAL HepG2 Assay for human Activator Protein 1 (AP-1) (AID 2282931); details: HepG2 Attagene cis-factorial AP-1 reporter mRNA; actives raise or lower the signal
Summary of the method: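 HepG2 cells transiently transfected with cis-element-driven multiplex reporter units; 24 h compound exposure. Reporter mRNA quantified by RT-PCR, FAM-labelled fragments resolved by capillary electrophoresis; bidirectional fit versus DMSO baseline.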

[13] = ATG_AP_2_CIS: Attagene CIS-FACTORIAL HepG2 Assay for human Activator Protein 2 (AP-2) (AID 2282932); details: HepG2 AP-2 cis-reporter, Attagene transcription factor profiling; actives raise or lower the signal
Summary of the method: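 HepG2 cells transiently transfected with cis-element reporter units and exposed for 24 h. Reporter mRNA measured by RT-PCR, FAM labelling, HpaI digestion and capillary electrophoresis. Changes in either direction fitted relative to DMSO.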

[14] = ATG_BRE_CIS: Attagene CIS-FACTORIAL HepG2 Assay for human Bone Morphogenetic Protein (BMP) Response Element (BRE) (AID 2282933); details: HepG2 BMP response element reporter, Attagene transcription factor profiling; actives raise or lower the signal
Summary of the method: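 Read-out: reporter mRNA induction quantified by RT-PCR and capillary electrophoresis after 24 h chemical exposure of transfected HepG2 cells. Endogenous factor activity on the BMP response element; gain or loss fitted against DMSO baseline.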

[15] = target: Transcription factor E2F1 (Homo sapiens) (UniProt Q01094); assay: ATG_E2F_CIS: Attagene CIS-FACTORIAL HepG2 Assay for human E2F Transcription Factor 1 (AID 2282935); details: HepG2 Attagene cis-reporter, E2F reporter RNA transcripts; actives raise or lower the signal
Transcription factor E2F1 (Homo sapiens), sequence (Q01094 whole entry, looked up): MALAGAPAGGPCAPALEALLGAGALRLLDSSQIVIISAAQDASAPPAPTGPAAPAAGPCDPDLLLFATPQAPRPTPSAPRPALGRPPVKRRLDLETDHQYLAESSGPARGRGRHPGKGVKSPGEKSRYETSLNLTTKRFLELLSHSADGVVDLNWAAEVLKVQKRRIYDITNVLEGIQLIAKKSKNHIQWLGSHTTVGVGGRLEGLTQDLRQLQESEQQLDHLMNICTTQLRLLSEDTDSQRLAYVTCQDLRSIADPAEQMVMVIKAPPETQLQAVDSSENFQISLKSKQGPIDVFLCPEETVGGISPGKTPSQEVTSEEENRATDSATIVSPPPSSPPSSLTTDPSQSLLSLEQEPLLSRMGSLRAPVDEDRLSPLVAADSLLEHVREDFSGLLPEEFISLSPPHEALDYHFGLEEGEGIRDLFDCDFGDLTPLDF
Summary of the method: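 Endogenous E2F1 activity read through cis-promoter reporter units transfected into HepG2. After 24 h compound treatment, reporter mRNA measured by RT-PCR, HpaI digestion and capillary electrophoresis. Bidirectional fit versus DMSO.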

[16] = target: Aryl hydrocarbon receptor (Homo sapiens) (UniProt P35869); assay: ATG_Ahr_CIS: Attagene CIS-FACTORIAL HepG2 Assay for human Aryl Hydrocarbon Receptor (Ahr) (AID 2282930); details: HepG2 AhR cis-factorial reporter transcription; actives raise or lower the signal
Aryl hydrocarbon receptor (Homo sapiens), sequence (P35869 whole entry, looked up): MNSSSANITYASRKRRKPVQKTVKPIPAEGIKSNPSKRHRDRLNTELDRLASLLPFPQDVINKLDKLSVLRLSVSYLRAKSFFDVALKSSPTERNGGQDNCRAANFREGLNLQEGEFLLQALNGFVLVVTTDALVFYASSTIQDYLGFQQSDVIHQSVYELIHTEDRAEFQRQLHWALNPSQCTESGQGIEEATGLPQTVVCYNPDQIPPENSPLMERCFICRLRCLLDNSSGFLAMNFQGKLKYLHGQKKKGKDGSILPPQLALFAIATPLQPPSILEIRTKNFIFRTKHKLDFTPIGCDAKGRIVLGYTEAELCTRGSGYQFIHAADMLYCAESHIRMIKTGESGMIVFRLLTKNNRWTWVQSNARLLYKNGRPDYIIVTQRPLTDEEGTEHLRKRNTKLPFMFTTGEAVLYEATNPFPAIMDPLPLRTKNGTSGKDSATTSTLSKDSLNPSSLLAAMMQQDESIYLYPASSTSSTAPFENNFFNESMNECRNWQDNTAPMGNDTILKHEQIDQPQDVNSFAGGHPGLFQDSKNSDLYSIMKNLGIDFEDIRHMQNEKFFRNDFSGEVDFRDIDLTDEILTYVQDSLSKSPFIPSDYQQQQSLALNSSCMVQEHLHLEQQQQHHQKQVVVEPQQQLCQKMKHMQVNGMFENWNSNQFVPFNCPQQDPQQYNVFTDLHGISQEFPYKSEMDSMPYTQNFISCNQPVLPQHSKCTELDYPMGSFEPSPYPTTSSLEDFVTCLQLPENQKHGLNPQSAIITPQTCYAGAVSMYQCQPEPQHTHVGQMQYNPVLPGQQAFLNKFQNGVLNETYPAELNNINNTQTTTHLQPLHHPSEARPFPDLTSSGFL
Summary of the method: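 HepG2 cells transiently transfected with cis-element-driven multiplexed reporter units; endogenous AhR activity read as reporter mRNA 24 h after dosing, via RT-PCR, 6-FAM labelling, HpaI digestion and capillary electrophoresis. Bidirectional fit relative to DMSO.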

[17] = APR_HepG2_MitoMass_72hr: Apredica 72-hour HepG2 Assay for Mitochondrial Mass (AID 2282924); details: high-content imaging, actives raise or lower the signal;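 note: MitoTracker Red CMXRos stain intensity per cell imaged as mitochondrial mass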
Summary of the method: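 HepG2 cells dosed 72 hr at 0.39–200 uM (0.5% DMSO), in duplicate. MitoTracker Red CMXRos 250 nM loaded 30 min before formaldehyde fixation; high-content fluorescence imaging, bidirectional fit versus DMSO.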

[18] = target: Retinoic acid receptor alpha (Homo sapiens) (UniProt P10276); assay: ATG_DR5_RAR_CIS: Attagene CIS-FACTORIAL HepG2 Assay for human Retinoic Acid Receptor Alpha (RARE), DR5 submotif (AID 2282934); details: HepG2 Attagene cis-factorial RARE DR5 reporter, mRNA; actives raise or lower the signal;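 for AC50: reporter responds to endogenous RAR alpha beta and gamma in HepG2 not RARA alone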
Retinoic acid receptor alpha (Homo sapiens), sequence (P10276 whole entry, looked up): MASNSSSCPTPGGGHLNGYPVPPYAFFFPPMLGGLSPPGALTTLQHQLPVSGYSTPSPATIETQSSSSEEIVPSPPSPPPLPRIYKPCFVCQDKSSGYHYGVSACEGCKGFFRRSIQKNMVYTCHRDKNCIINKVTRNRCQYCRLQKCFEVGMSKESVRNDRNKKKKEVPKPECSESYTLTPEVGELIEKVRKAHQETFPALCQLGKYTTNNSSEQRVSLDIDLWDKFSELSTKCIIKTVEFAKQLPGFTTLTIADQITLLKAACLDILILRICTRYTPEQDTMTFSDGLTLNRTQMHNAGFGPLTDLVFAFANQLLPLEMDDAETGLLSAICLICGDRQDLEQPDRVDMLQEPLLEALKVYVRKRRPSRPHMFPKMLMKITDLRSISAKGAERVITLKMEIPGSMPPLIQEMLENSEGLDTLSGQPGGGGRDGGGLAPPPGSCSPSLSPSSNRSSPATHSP
Summary of the method: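 HepG2 cells transiently transfected with multiplexed reporter units; DR5 cis-element drives reporter through endogenous transcription factors. After 24 h dosing, reporter mRNA quantified by RT-PCR, fluorescent labeling, HpaI digestion and capillary electrophoresis; bidirectional fitting versus DMSO.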

[19] = APR_HepG2_P-H2AX_24hr: Apredica 24-hour HepG2 Assay for H2AX Phosphorylation (AID 2282920); details: high-content imaging, actives raise or lower the signal
Summary of the method: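 HepG2, 24 hr, cpd 0.39–200 uM (10 conc, duplicate), DMSO 0.5% v/v final. Fix 3.7% formaldehyde, Triton X-100 permeabilize, anti-phospho-H2A.x 1:200 + Hoechst 2 ug/mL. Imaged, bidirectional fit vs DMSO.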

[20] = ATG_E_Box_CIS: Attagene CIS-FACTORIAL HepG2 Assay for human Enhancer Box (E-box) (AID 2282936); details: HepG2 E-box cis-reporter transcription, actives raise or lower the signal
Summary of the method: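 HepG2 cells transiently transfected with multiplexed cis-element reporter units, dosed 24 h; reporter mRNA quantified by RT-PCR, 6-FAM labelling, HpaI digestion and capillary electrophoresis. E-box (USF1) signal fitted bidirectionally vs DMSO.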

Measured: AC50

CCCCCCC(C)OC(=O)COc1nc(F)c(Cl)c(N)c1Cl (stereo unspecified)
active: [3] 106 µM
not listed: [16] | [17] | [18] | [19] | [20]
inactive: all other assays above

O=C(O)c1ccccc1
not listed: [8] | [17] | [18] | [19] | [20]
inactive: all other assays above

CCC(C)OC(=O)N1CCCCC1CCO (stereo unspecified)
not listed: [19] | [20]
inactive: all other assays above

O=C(O)C1(C(=O)Nc2ccc(Cl)cc2Cl)CC1
inactive: all assays above

COC(=O)c1c(Cl)nn(C)c1S(=O)(=O)NC(=O)Nc1nc(OC)cc(OC)n1
active: [9] 4.06 µM
not listed: [2] | [17]
inactive: all other assays above

Oc1ccc(C(c2ccc(O)cc2)C(Cl)(Cl)Cl)cc1
active: [2] 85.6 µM
not listed: [8] | [17] | [18] | [20]
inactive: all other assays above

CCOC(=O)C(C)Oc1ccc(Oc2nc3ccc(Cl)cc3o2)cc1 (stereo unspecified)
not listed: [8]
inactive: all other assays above

CC(C)(c1ccc(O)cc1)c1ccc(O)cc1
inactive: [1] | [3] | [4] | [5] | [6] | [7] | [9] | [10] | [11] | [16] | [12] | [13] | [14] | [18] | [15]
active: [1] 101 µM and 81.5 µM and 107 µM | [4] 102 µM | [9] 33.4 µM | [10] 50 µM [middle of 6 runs] | [16] 26.9 µM and 49.5 µM and 23.6 µM | [13] 121 µM and 148 µM and 101 µM | [14] 155 µM

CCCCC(CC)COC(=O)c1ccccc1C(=O)O (stereo unspecified)
not listed: [16] | [17] | [18] | [20]
inactive: all other assays above

CCN(Cc1c(F)cccc1Cl)c1c([N+](=O)[O-])cc(C(F)(F)F)cc1[N+](=O)[O-]
active: [3] 34.6 µM | [10] 10.6 µM | [11] 8.45 µM | [12] 28.9 µM | [14] 1.4 µM | [18] 1.8 µM
not listed: [2] | [8] | [20]
inactive: all other assays above

O=C(c1ccc(O)cc1O)c1ccc(O)cc1O
active: [10] 80.5 µM [middle of 4 runs]
not listed: [8] | [17] | [19] | [20]
inactive: all other assays above

S=C([S-])NCCNC(=S)[S-].[Mn+2]
active: [3] 103 µM
not listed: [6] | [8] | [17] | [18] | [19] | [20]
inactive: all other assays above

C[C@]12CC[C@@H]3c4ccc(O)cc4C[C@@H](CCCCCCCCCS(=O)CCCC(F)(F)C(F)(F)F)[C@H]3[C@@H]1CC[C@@H]2O (stereo partly specified)
active: [1] 22 µM
not listed: [17] | [19] | [20]
inactive: all other assays above

CCNc1nc(N)nc(Cl)n1
not listed: [2] | [16]
inactive: all other assays above
